Source: PubChem (National Center for Advancing Translational Sciences (NCATS))
The list is not random: actives were taken first. Their share in the collection is about 0.96%.
A647 fluor: compound autofluorescence in A647 spectral region; Compound fluorescence, A647 channel (570/671 nm), Tris buffer; max dye-equivalent concentration, M; 59,000 tested, under 10 active; AID 592;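 note: values scaled relative to a standard on each plate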
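Compound fluorescence was measured in 100 mM Tris buffer, pH 8.0, after 15 min at room temperature, using 570 nm excitation and 671 nm emission filters. Signal was normalized to a per-plate Alexa 647 standard curve and expressed as dye-equivalent concentration at each compound concentration.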
A488 autofl: A488 region autofluorescence; compound autofluorescence, A488 spectral region, dye equivalency; Compound Type: qHTS ECL - MLSMR; 59,000 tested, 0.1% active; AID 591; max dye equivalency, M
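Compound autofluorescence was read in 100 mM Tris pH 8.0 after 15 min at room temperature, ex 480 nm/em 540 nm. Intensities were converted to A488 dye-equivalent concentration using an on-plate six-point A488 standard curve.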
Fluorescein autfl: compound autofluorescence in fluorescein spectral region; Compound autofluorescence, 480/540 nm, fluorescein-equivalent; active compounds read high; max fluorescein-equivalent concentration, M; 59,000 tested, 0.91% active; in the data active = max fluorescein-equivalent concentration above about 10 nM; inconclusive = between about 1.1 nM and that limit
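Compounds (23 nL) in 100 mM Tris pH 8.0, 15 min at room temperature, then fluorescence read at 480 nm excitation/540 nm emission. Signal converted to fluorescein-equivalent concentration from an on-plate fluorescein standard curve.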
TexasRed autofl: compound fluoresces in the Texas Red spectral region | Compound fluorescence, Texas Red channel, 547/618 nm; active compounds read high | max dye-equivalent concentration, M | 59,000 tested, 0.06% active | AID 587; in the data active = max dye-equivalent concentration above about 10 nM; inconclusive = between about 1.1 nM and that limit
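Fluorescence at ex 547/em 618 nm, normalized against an on-plate Texas Red standard series to give dye-equivalent concentration per compound concentration. Buffer 100 mM Tris, pH 8.0; 15 min RT incubation before CCD imaging.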
Rhodamine autofl: rhodamine region autofluorescence; Rhodamine-region fluorescence, 547/598 nm, Tris buffer; active compounds read high; max dye-equivalent concentration, M; 59,000 tested, 0.05% active; AID 594; in the data active = max dye-equivalent concentration above about 11 nM; inconclusive = between about 1.1 nM and that limit
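Compound fluorescence in 100 mM Tris, pH 8.0, read after 15 min at room temperature with 547 nm excitation and 598 nm emission. Output is dye-equivalent concentration from an on-plate rhodamine standard series.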
Resorufin fluor: compounds fluorescent in resorufin spectral region; Compound fluorescence, resorufin region 547/598 nm, buffer; active compounds read high; max dye-equivalent concentration, M; 59,000 tested, 0.04% active; AID 588
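Intrinsic fluorescence profiled in the resorufin window (ex 547 nm, em 598 nm) after 15 min at room temperature in pH 8.0 Tris buffer (100 mM); responses normalized against a six-point resorufin standard series as dye-equivalent concentration.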
Active calls of the source: *; i = inactive; u = inconclusive. Unless noted, the rule behind the calls is not given here.

SMILES | A647 fluor | A488 autofl | Fluorescein autfl | TexasRed autofl | Rhodamine autofl | Resorufin fluor
N#CC1=C(N)SC(N)=C(C#N)C1CCc1ccccc1 | 1.2e-08 | i | 1.2e-08M* | i | i | i
Cc1cc(C)c2c(=O)[nH]c(=O)n(Cc3ccccc3)c2n1 | 1.2e-08 | i | 1.3e-08M* | i | i | i
Cc1ccc(N2C(=O)c3cccc4c(N5CCN(C)CC5)ccc(c34)C2=O)c2cccnc12 | 1e-09 | u | 2.6e-08M* | i | i | i
O=c1c(-c2ccccc2)[n+]([O-])c2ccccc2n1O | 1e-09 | i | 1.7e-08M* | i | i | i
CCOc1ccc(C2C=C(c3ccccc3)Nc3ncnn32)cc1 (stereo not given) | 1.1e-09 | i | 1.3e-08M* | i | i | i
CCN1C(=O)/C(=C2/SC(C)=C(C)N2CC)SC1=S | 1e-09 | u | 7.1e-08M* | i | i | i
COc1cc2c(cc1OC)-c1cc(=Nc3c(C)cc(C)cc3C)n(C)c(=O)n1CC2 | 1e-09 | i | i | i | i | i
CCOC(=O)c1oc2cc(O)ccc2c(=O)c1-c1csc(C)n1 | 1.7e-08 | i | u | i | i | i
COc1ccc(-c2nnc(-c3ccc(N(C)C)cc3)o2)cc1 | 9.2e-09 | i | i | u | i | i
CCN1C(=O)c2cccc3cccc1c23 | 7.7e-09 | i | i | u | i | i
CCn1cc(C(=O)NCc2ccccn2)c(=O)c2cc(S(=O)(=O)N3CCCCC3)ccc21 | 3.6e-08 | i | 1.7e-08M* | u | u | u
COc1ccc(C2C=C(c3ccc(Br)s3)Nc3ncnn32)cc1OC (stereo not given) | 1e-09 | 7.3e-08M* | 1.3e-06M* | i | i | i
CN1C(=O)c2cccc(N(C)C)c2C1=O | 2.6e-08 | i | u | i | i | i
COc1ccc(CNC(=O)c2cc3c(=O)n4ccccc4nc3n(Cc3cccnc3)c2=N)cc1 | 4.1e-08 | u | 1.1e-07M* | i | i | i
Cc1cn([C@H]2C=C[C@H](CO)O2)c(=O)[nH]c1=O | 4.6e-09 | i | u | u | i | i
COc1ccc(O)c(C(=O)c2cc(C#N)c(=O)n(CCN3CCOCC3)c2)c1 | 1e-09 | i | i | i | i | i
